# Measured values taken from PubChem BioAssay AID687016 (The Scripps Research Institute Molecular Screening Center, 2013).
# Out of some 370,000 compounds screened, about 2,800 (0.76%) were called active. The list comes from a sample in which actives are over-represented; it also holds similar structures and randomly drawn compounds. A number with no mark means an inactive call. Rule as the data show it: active = inhibition above about 21%; inactive = the rest.
# Molecular target: E3 ubiquitin-protein ligase UHRF1 (Homo sapiens) (UniProt Q96T88)
# Assay: UHRF1 methylated DNA binding inhibitors, primary screen, counter-screen for MBD2 inhibitor project, biochemical, TR-FRET, human UHRF1, single concentration (AID 687016);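 also: UHRF1 SRA domain binding a hemimethylated CpG hairpin DNA probe; 0% = median of test compound wells and 100% = reference inhibitor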
# Details: UHRF1 binding to methylated oligo, at 4.4 µM, active compounds read high
# Sequence of E3 ubiquitin-protein ligase UHRF1 (Homo sapiens) (Q96T88 whole entry, looked up, the tested form may be a part): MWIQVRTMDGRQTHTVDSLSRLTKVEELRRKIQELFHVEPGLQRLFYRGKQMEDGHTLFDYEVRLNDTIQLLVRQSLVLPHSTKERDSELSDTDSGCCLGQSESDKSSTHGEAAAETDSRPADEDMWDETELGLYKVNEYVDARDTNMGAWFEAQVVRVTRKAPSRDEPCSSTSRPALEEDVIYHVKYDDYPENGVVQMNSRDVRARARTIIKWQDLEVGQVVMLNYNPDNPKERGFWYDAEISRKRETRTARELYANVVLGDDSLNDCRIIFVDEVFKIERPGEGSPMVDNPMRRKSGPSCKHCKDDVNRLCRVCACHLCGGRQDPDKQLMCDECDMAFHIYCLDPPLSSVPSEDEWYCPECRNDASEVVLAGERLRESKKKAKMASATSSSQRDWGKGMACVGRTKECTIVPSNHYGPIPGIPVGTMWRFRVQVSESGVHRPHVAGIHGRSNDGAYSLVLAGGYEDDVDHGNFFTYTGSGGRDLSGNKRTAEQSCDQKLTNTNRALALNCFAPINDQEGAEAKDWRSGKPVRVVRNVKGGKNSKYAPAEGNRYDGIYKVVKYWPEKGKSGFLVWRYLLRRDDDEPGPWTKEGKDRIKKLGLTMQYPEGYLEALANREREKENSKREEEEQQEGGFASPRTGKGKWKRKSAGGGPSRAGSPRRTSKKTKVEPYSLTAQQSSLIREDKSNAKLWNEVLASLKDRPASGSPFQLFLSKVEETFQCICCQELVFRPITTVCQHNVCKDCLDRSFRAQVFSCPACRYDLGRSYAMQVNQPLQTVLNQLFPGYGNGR
row,SMILES,inhibition
1,COC(=O)C12C=C3CC(c4ccccc4)=C3C(=O)N1Cc1[nH]c3ccccc3c1C2 (stereo not drawn),-0.85%
2,C=CCn1c(=S)[nH]c2scc(-c3ccco3)c2c1=O,42% (active)
3,CCCCCCCCOC1OC(CO)C(O)C(O)C1NC(C)=O (stereo not drawn),0.97%
4,Nn1c(SCC(=O)Nc2cccc3ccccc23)nnc1-c1cc(-c2ccc(F)cc2)n[nH]1,-1.05%
5,CCCCOc1ccc(C(=O)NCc2ccco2)cc1,25% (active)
6,Cc1cc(NS(=O)(=O)c2ccc(NC(=O)CSc3nnc(SCc4ccc(F)cc4)s3)cc2)nc(C)n1,3.58%
7,CC(=O)c1cc(-c2ccc3ccccc3c2)c(=O)n2c1CCC2,-1.09%
8,COC(=O)C[C@@H]1CC[C@@H]2[C@@H](COc3ccc(NC(=O)Nc4ccc(F)c(F)c4)cc3C(=O)N2C)O1,0.81%
9,CN(C(=O)COC(=O)c1cc(-c2ccco2)nc2ccccc12)C1CCS(=O)(=O)C1 (stereo not drawn),52.1% (active)
10,Cc1ccc(CN2CC(C(=O)N3CCN(S(=O)(=O)c4ccccc4)CC3)CC2=O)cc1 (stereo not drawn),9.15%
11,c1csc(-c2nnc(SCc3nc4ccccc4[nH]3)o2)c1,-2.92%
12,CCN(C(=O)COC(=O)c1cc(S(=O)(=O)N2CCc3ccccc32)ccc1OC)C1CCS(=O)(=O)C1 (stereo not drawn),-0.66%
13,Cc1ccccc1CN1CCCCC(NC(=O)c2cccc(C#N)c2)C1=O (stereo not drawn),-0.18%
14,CC(=O)Nc1ccccc1Sc1ccc2c3c(cccc13)C(=O)N(c1ccc(C)cc1)C2=O,21.6% (active)
15,CCOC(=O)N1CCN(C(=O)C[C@H]2C[C@@]3(C(=O)OC)C(=C[C@H](C(C)(C)C)O[C@@H]3C)N(Cc3ccc(Cl)cc3Cl)C2=O)CC1,0.78%
16,O=C(NCCc1c[nH]c2ccccc12)OCc1cn(-c2c(F)cccc2F)nn1,-1.24%
17,Brc1ccc2nc(-c3ccccc3)c(Cc3ccccc3)n2c1,11%
18,CCOc1ccc(N(CC(=O)NCCOc2ccccc2OC)S(=O)(=O)c2ccccc2)cc1,28% (active)
19,CC(C)(C)c1cc(=O)n2c(nc3ccccc32)[nH]1,0.39%
20,C=CCn1c(SCC(N)=O)nnc1-c1ccccc1OC,-0.8%
21,CCOc1ccc(N(CC(=O)NCCc2ccc(F)cc2)S(=O)(=O)c2ccccc2)cc1,16.8%
22,Cc1cc(C(=O)NN=C/C=C/c2ccco2)n[nH]1,5.21%
23,O=C(CN1CCN(c2ccc(O)cc2)CC1)Nc1ccc(-c2ccccc2)cc1,-0.69%
